# Screening data from PubChem BioAssay.
# MBD2 inh: MBD2-methylated oligo binding inhibition; TR-FRET, MBD2 binding to methylated oligonucleotide; inhibition, % at 4.4 µM; hit rate 0.31% among 370,000; AID 686964; in the data active means inhibition above about 13%
# Target sequence (Q9UBB5 whole entry, looked up): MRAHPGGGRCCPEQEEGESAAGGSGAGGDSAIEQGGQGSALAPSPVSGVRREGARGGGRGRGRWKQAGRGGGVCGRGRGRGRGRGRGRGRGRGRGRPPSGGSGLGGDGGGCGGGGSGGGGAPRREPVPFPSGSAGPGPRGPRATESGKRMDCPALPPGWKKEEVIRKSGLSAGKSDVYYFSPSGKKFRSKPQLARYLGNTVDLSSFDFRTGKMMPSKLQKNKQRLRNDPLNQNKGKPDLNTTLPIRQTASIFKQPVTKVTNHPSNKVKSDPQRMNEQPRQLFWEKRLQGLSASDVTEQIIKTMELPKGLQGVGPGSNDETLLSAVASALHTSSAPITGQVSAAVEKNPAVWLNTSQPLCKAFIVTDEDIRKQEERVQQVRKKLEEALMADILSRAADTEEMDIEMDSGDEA
# UHRF1 MBD2 ctr: UHRF1 methyl-DNA binding inhibition; Q96T88; UHRF1 binding to methylated oligo, TR-FRET; inhibition, % at 4.4 µM; hit rate 0.75% among 370,000; AID 687016; in the data active means inhibition above about 21%;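 further: UHRF1 SRA domain binding a hemimethylated CpG hairpin DNA probe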
# DNMT1 inh: DNMT1 (human) enzyme inhibition; hit rate 0.83% among 360,000; inhibition (reported as % activation of signal), % at 10 µM; P26358; DNMT1 molecular beacon, Hinp1I cleavage, fluorescence; in the data active means inhibition above about 50%
# rCAG RNA binder: molecules binding r(CAG) RNA repeats; inhibition, % at 3 µM; hit rate 1.3% among 370,000; r(CAG) RNA repeat, TO-PRO-1 dye displacement fluorescence;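 active means inhibition above the plate cutoff, the mean of all test compounds on that plate plus 3 SD, cut at about 35% in these data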;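 further: higher means more dye released from RNA so lower well fluorescence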
# LEDGF integ inh: blocks HIV-1 LEDGF/p75-dependent DNA integration; TR-FRET IN-LEDGF/p75 DNA integration, Eu/Cy5; inhibition, % at 3.7 µM; hit rate 0.64% among 370,000;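 active means inhibition above the screen-wide mean plus 3 SD, cut at about 13% in these data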;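 further: signal is the Cy5 over europium emission ratio at 671 and 618 nm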
# PG9 Ab binder: binds the HIV-1 gp120 antibody PG9. inhibition, % at 6.7 µM. TR-FRET gp120-PG9 antibody binding. hit rate 0.43% among 360,000; in the data active means inhibition above about 8.5%
# PG9 binder conf: PG9 antibody binding, confirmed; shares compounds with PG9 Ab binder; TR-FRET PG9 antibody binding, biochemical; inhibition, % at 6.7 µM; hit rate 90% among 1,500; in the data active means inhibition above about 9%
# PGV04 counter: PGV04 control antibody binding, counter-screen; shares compounds with PG9 Ab binder; TR-FRET PGV04 antibody-gp120 binding, biochemical; inhibition, % at 6.7 µM; hit rate 95% among 1,500; AID 651604; in the data active means inhibition above about 9.5%
# PG9 bind DR: PG9 antibody binding, dose response; IC50, µM; TR-FRET PG9 antibody-gp120 binding inhibition; 95 tested, under 10 active; shares compounds with PG9 Ab binder; in the data active means IC50 below about 10 µM
# PGV04 binding DR: counter-screen for PG9 binders: binding to control antibody PGV04; shares compounds with PG9 Ab binder; TR-FRET binding to control antibody PGV04; IC50, µM; hit rate 20% among 95; AID 651937
# PG126 binding DR: PG126 binding, dose response counter-screen; shares compounds with PG9 Ab binder; TR-FRET binding to antibody PG126, counterscreen; IC50, µM; hit rate 20% among 95; AID 651939
# A number is an active result; . = inactive; / = no result shown. Rows were chosen to be rich in hits. Some 3.5% of all compounds tested hit in one or more screens of this group. Unless noted, no stated cut-off is given here; in the data, active means IC50 below about 9 µM; inactive means the rest.
SMILES,MBD2 inh,UHRF1 MBD2 ctr,DNMT1 inh,rCAG RNA binder,LEDGF integ inh,PG9 Ab binder,PG9 binder conf,PGV04 counter,others
CC(C)(C)C(=O)Cn1c(=O)n(-c2ccc(F)cc2F)c(=O)c2sccc21,.,.,.,.,.,12,.,.,
Nc1ccc2ccc(NS(=O)(=O)N3CCCCC3)cc2c1,.,.,/,.,.,.,/,/,
N#Cc1c(NC(=O)C2CC=CCC2C(=O)O)sc2c1CCCCCC2 (stereo unspecified),.,.,.,.,.,11,9.0,9.4,
CC1=NN(c2ccc(Cl)c(C(=O)O)c2)C(=O)/C1=C\c1ccc(-c2ccc(C(=O)O)cc2)o1,.,.,.,.,.,.,/,/,
Cc1cc2ccccc2n1CCNC(=O)C1CCCCC1,.,.,.,.,.,11,.,.,PG9 bind DR=.;PGV04 binding DR=.;PG126 binding DR=.
Cc1ccc(C(=O)C2=C(O)C(=O)N(Cc3cccnc3)C2c2ccc(OC(C)C)cc2)o1 (stereo unspecified),.,.,.,.,.,35,44,50,
CCc1ccccc1NC(=O)c1nnn(CC(=O)Nc2cccc(C)c2C)c1N,.,.,.,.,.,41,41,48,
COC(=O)[C@]12C[C@H](CC(=O)NCC34CC5CC(CC(C5)C3)C4)C(=O)N(Cc3ccco3)C1=C[C@H](C1CCCC1)O[C@@H]2C,.,.,/,.,.,/,/,/,
c1ccc(Cc2nnc(Sc3ccccc3)c3ccccc23)cc1,.,.,.,.,.,29,29,36,
Cc1ccc(-c2noc(-c3cccs3)n2)cc1,.,.,.,.,.,8.8,26,28,
Cc1sc2ncnc(N[C@@H](CCC(=O)O)C(=O)O)c2c1C,.,.,.,.,.,.,/,/,
CCCCOc1ccc(C2C(C(=O)c3ccc(C)o3)=C(O)C(=O)N2Cc2ccco2)cc1 (stereo unspecified),.,.,.,.,.,19,23,27,
COc1ccc(C2C(C(=O)c3ccc(C)o3)=C(O)C(=O)N2Cc2cccnc2)cc1 (stereo unspecified),.,.,.,.,.,13,23,29,
CCOC(=O)CSc1nc(-c2ccccc2)nc2c1oc1ccccc12,.,.,.,.,.,.,/,/,
COc1ccc(Cl)cc1C(=O)NNC(=O)c1n[nH]c2ccccc12,.,.,.,.,.,10,24,31,
CC(C)c1ccc(NC(=O)Nc2nnc([C@@H]3C[C@H](O)[C@@H](CO)O3)s2)cc1,.,.,.,.,.,.,/,/,
Cc1c(CCC(=O)NCC(=O)NCC(=O)O)c(=O)oc2cc3oc4c(c3cc12)CCCC4,.,.,.,.,.,.,/,/,
COC(=O)C(C(C)=O)C1=C/C(=N\S(=O)(=O)c2ccc(C)cc2)c2ccccc2C1=O (stereo unspecified),/,/,.,/,/,/,/,/,
CCc1ccc2nc3c(c(C(=O)O)c2c1)CCC3,.,.,.,.,.,.,/,/,
Cc1ccc(N2CC(C(=O)OCC(=O)Nc3ccc(Cl)cc3)CC2=O)cc1 (stereo unspecified),.,.,.,.,.,.,/,/,
Cc1cc2sc(C(=O)O)c(C)c2s1,.,.,.,.,.,16,21,28,
CCn1c(CNC(=O)C2CCCCC2)cc2ccccc21,.,.,.,.,.,32,16,23,
Cc1ccc(-n2c(=O)c3sccc3n(CC(=O)NCc3ccco3)c2=O)cc1F,.,.,.,.,.,9.4,12,19,
N#CC(C#N)=C1NC(N)=C(C#N)C(c2ccccc2)=C1C#N,.,.,.,.,.,22,21,26,
O=C(CSc1nnc(SCc2ccccc2)s1)N/N=C/c1ccc(C(=O)O)cc1,.,.,.,.,.,.,/,/,
SMILES,MBD2 inh,UHRF1 MBD2 ctr,DNMT1 inh,rCAG RNA binder,LEDGF integ inh,PG9 Ab binder,PG9 binder conf,PGV04 counter,others
CCn1c(C(=O)NC2CCC(C)CC2)cc2sccc21 (stereo unspecified),.,.,.,.,.,11,.,.,
COc1ccc(C=O)cc1Cn1c(=O)n(CCC(=O)NCc2ccco2)c(=O)c2sccc21,.,.,.,.,.,14,.,17,
COc1ccccc1C(C#N)N1N=C(C)CC1(C)C (stereo unspecified),.,.,.,.,.,.,/,/,
O=c1[nH]c(/C=C/c2cccc3ccccc23)nc2ccccc12,.,.,.,.,.,33,45,46,
COc1ccc(-n2c(COc3ccc(C)cc3)nnc2SCC(=O)c2ccc(-c3ccccc3)cc2)cc1,.,.,/,.,.,/,/,/,
CCOC(=O)Nc1ccc2c(COC(=O)CNS(=O)(=O)c3cccc(Br)c3)cc(=O)oc2c1,.,.,.,.,.,39,32,37,
O=C(Nc1ccc(Oc2ccccc2)nc1)C1CCN(Cc2ccccc2)CC1,.,.,.,.,.,.,/,/,
COCc1cn(CC(=O)c2sc(NC(=O)C(C)(C)C)nc2C)nn1,.,.,/,.,.,.,/,/,
O=C(Cn1cccc1C(=O)c1ccccc1)NCCc1ccc(Cl)cc1,.,.,.,.,.,9.4,.,10,
CCCSc1nsc(NC(=O)Nc2ccc(F)cc2F)n1,.,.,.,.,.,.,/,/,
O=C(O)CCc1ccc(-c2ccc(Br)cc2)o1,.,.,.,.,.,29,37,45,
O=C(O)c1ccc(CCCc2ccccc2)cc1,.,.,.,.,.,.,/,/,
Cc1ccc(-n2c(SCC(=O)O)nc3sc4c(c3c2=O)CCCC4)cc1,.,.,.,.,.,.,/,/,
O=S(=O)(c1ccc(CN2CCOCCOCCN(Cc3ccc(S(=O)(=O)C(F)(F)F)cc3)CCOCC2)cc1)C(F)(F)F,.,.,/,/,.,/,/,/,
COC(=O)[C@@]1(OC(C)=O)CC(OC(C)=O)[C@H](OC(C)=O)[C@H](OC(C)=O)C1Br (stereo partly specified),.,.,/,/,.,/,/,/,
COCCN(C(=O)COC(=O)c1ccccc1NCc1ccco1)c1c(N)n(Cc2ccccc2)c(=O)[nH]c1=O,.,.,.,.,.,.,/,/,
CC(C)C[C@@H](CN1CCC[C@H]1CN1C(=O)C(=O)NC[C@@H]1Cc1ccc(O)cc1)N1C[C@H](Cc2ccc(O)cc2)N(CC2CCCCC2)C(=O)C1=O,.,.,/,.,.,.,/,/,
Cc1cc(C)c(Cn2c(=O)n(CCCC(=O)NCc3ccco3)c(=O)c3sccc32)c(C)c1,.,.,.,.,.,18,21,26,
Cc1nc(SCC(=O)Nc2nccs2)c(C#N)c(C)c1C,.,.,.,.,.,33,44,66,
